{
  "source": "PubChem BioAssay (NCATS)",
  "note": "Inconclusive results are not listed. Active and inactive are the calls of the source. The call rests on the fitted dose curve; in most records, active means well fitted curve in the direction sought with a large enough effect; inconclusive means small, poorly fitted or top-dose-only effect, or another doubt; inactive means no such curve, though single readings can be large; an effect the other way counts as inactive or inconclusive.",
  "data": [
    {"target": "Cytochrome P450 2C19 (Homo sapiens) (UniProt P33261)", "sequence (P33261 whole entry, looked up)": "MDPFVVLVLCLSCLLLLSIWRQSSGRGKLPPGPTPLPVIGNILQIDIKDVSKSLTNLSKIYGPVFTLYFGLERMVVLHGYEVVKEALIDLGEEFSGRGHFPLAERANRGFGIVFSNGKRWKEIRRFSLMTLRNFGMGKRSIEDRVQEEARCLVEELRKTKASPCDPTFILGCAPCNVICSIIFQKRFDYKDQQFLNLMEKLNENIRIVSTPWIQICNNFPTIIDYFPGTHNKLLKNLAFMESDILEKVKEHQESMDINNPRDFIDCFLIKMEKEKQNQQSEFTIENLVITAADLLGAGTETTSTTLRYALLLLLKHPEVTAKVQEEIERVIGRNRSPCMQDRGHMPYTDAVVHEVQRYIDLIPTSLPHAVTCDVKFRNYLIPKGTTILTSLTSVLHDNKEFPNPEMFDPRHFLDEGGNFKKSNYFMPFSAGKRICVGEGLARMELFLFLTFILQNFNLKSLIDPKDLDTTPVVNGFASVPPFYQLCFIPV", "assay": "qHTS Assay for Inhibitors and Substrates of Cytochrome P450 2C19 (AID 899); further: nearly all actives have a fitted effect of over 60% in size; further: potency means the concentration at half of the fitted maximal effect; on activity, negative = inhibition: on the % scale 0 is the no-effect control and ±100 the full control effect", "conditions": "recombinant CYP2C19, luciferin-H EGE luminescence; series mostly up to 57.1 µM; activity, negative = inhibition: at the top concentration", "in_short": "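5 nM human CYP2C19 with 10uM Luciferin-H EGE (at KM) in 50mM KPO4, compound preincubated 10 min at 37C, then NADPH regeneration for 60 min at 37C. Luciferin read by luminescence after detection reagent; normalized to 57uM ketoconazole as full inhibition.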", "values": [
      {"smiles": "CCCSc1ccc2nc(NC(=O)OC)[nH]c2c1", "outcome": "inactive"},
      {"smiles": "N=c1ccn2c(n1)O[C@H]1[C@H](O)[C@@H](CO)O[C@H]12", "activity, negative = inhibition": "46.9% (inactive)"},
      {"smiles": "CCC1C(=O)OCC1Cc1cncn1C", "note": "(stereo not drawn)", "Potency": "7.94 µM (active)"},
      {"smiles": "Nc1cc(-c2ccncc2)c[nH]c1=O", "Potency": "5.01 µM (active)"},
      {"smiles": "Clc1ccccc1-c1nc(-c2ccncc2)no1", "Potency": "0.0631 µM (active)"}
    ]},
    {"system": "not listed separately", "assay": "Confirmation and Secondary Assay for Modulators of Hemoglobin Beta Chain Splicing at IVS2 654 locus (AID 910);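 further: HeLa cells stably carrying EGFP split by mutant beta-globin IVS2-654 intron; % of control where 0% means no effect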", "conditions": "HeLa EGFP-654 splicing reporter, GFP fluorescence, 48 h; series mostly up to 46.1 µM; activation (splicing correction): at the top concentration", "in_short": "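HeLa cells stably expressing EGFP interrupted by β-globin IVS2-654 intron, seeded overnight in Opti-MEM/2% FCS, then treated 2 days at 37 °C. Restored splicing read as total peak GFP intensity per well by laser scanning cytometry (488 nm excitation, 500–520 nm emission); 500 nM antisense PNA as control.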", "values": [
      {"smiles": "CCCCC1C(=O)N(c2ccccc2)N(c2ccc(O)cc2)C1=O", "note": "(stereo not drawn)", "activation (splicing correction)": "9.04% (inactive)"},
      {"smiles": "CCCSc1ccc2nc(NC(=O)OC)[nH]c2c1", "activation (splicing correction)": "-1.83% (inactive)"},
      {"smiles": "O=c1cc(-c2ccccc2)oc2c(O)c(O)ccc12", "activation (splicing correction)": "-5.64% (inactive)"},
      {"smiles": "Nc1cc(-c2ccncc2)c[nH]c1=O", "activation (splicing correction)": "5.97% (inactive)"},
      {"smiles": "Cc1ccc(C(=O)c2ccc(CC(=O)O)n2C)cc1", "activation (splicing correction)": "7.58% (inactive)"},
      {"smiles": "CN1CCc2cccc3c2C1Cc1ccc(O)c(O)c1-3", "note": "(stereo not drawn)", "activation (splicing correction)": "-1.41% (inactive)"},
      {"smiles": "COc1cc(NC(C)CCCN)c2ncccc2c1", "note": "(stereo not drawn)", "activation (splicing correction)": "-2.19% (inactive)"},
      {"smiles": "CC(C(=O)O)c1ccc2c(c1)[nH]c1ccc(Cl)cc12", "note": "(stereo not drawn)", "activation (splicing correction)": "-2.7% (inactive)"},
      {"smiles": "Oc1c(Br)cc(Br)c2cccnc12", "activation (splicing correction)": "-6.08% (inactive)"},
      {"smiles": "Cc1c(N)c(=O)n(-c2ccccc2)n1C", "activation (splicing correction)": "-2.47% (inactive)"},
      {"smiles": "O=C(OCc1ccccc1)c1ccccc1", "activation (splicing correction)": "13.1% (inactive)"},
      {"smiles": "COc1cccc(OC)c1OCCNCC1COc2ccccc2O1", "note": "(stereo not drawn)", "activation (splicing correction)": "-0.43% [at 38.3 µM] (inactive)"},
      {"smiles": "O=C(O)c1ccccc1Nc1cccc(C(F)(F)F)c1", "activation (splicing correction)": "-8.57% (inactive)"},
      {"smiles": "O=C(/C=C/c1ccc(O)cc1)c1ccc(O)cc1O", "activation (splicing correction)": "16.7% (inactive)"},
      {"smiles": "Nc1ccc(C(=O)O)c(O)c1", "outcome": "inactive"},
      {"smiles": "Cc1c(Nc2ncccc2C(=O)O)cccc1C(F)(F)F", "activation (splicing correction)": "2.18% (inactive)"},
      {"smiles": "CCCCCCOc1ccccc1C(N)=O", "activation (splicing correction)": "-8.66% (inactive)"},
      {"smiles": "CN1C2CCC1CC(OC(=O)C(O)c1ccccc1)C2", "note": "(stereo not drawn)", "activation (splicing correction)": "0.681% (inactive)"},
      {"smiles": "CC1OC1P(=O)(O)O", "note": "(stereo not drawn)", "activation (splicing correction)": "4.9% (inactive)"},
      {"smiles": "Nc1nc(Cl)nc2c1ncn2[C@@H]1O[C@H](CO)[C@@H](O)[C@H]1O", "activation (splicing correction)": "1.26% [at 38.3 µM] (inactive)"},
      {"smiles": "CC(N)C(=O)OC(C)(C)Cc1ccc(Cl)cc1", "note": "(stereo not drawn)", "activation (splicing correction)": "0.329% (inactive)"},
      {"smiles": "CC(C(=O)O)c1ccc(C(=O)c2cccs2)cc1", "note": "(stereo not drawn)", "activation (splicing correction)": "10.5% (inactive)"},
      {"smiles": "O=C(/C=C/c1ccc(O)c(O)c1)OCCc1ccccc1", "activation (splicing correction)": "-3.12% [at 38.3 µM] (inactive)"},
      {"smiles": "N=C(N)N", "activation (splicing correction)": "1.24% [at 38.3 µM] (inactive)"}
    ]},
    {"system": "not listed separately", "assay": "Confirmation and Secondary Assay for Modulators of Hemoglobin Beta Chain Splicing at IVS2 705 locus (AID 930);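 further: HeLa cells stably expressing the EGFP-705 splicing reporter; GFP fluorescence per well restored by corrected splicing of the IVS2-705 intron in EGFP; % of control where 0% means no effect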", "conditions": "HeLa EGFP-705 splicing reporter, GFP fluorescence, 48 h; series mostly up to 46.1 µM; activation: at the top concentration", "in_short": "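Stable HeLa line with EGFP disrupted by mutant beta-globin intron 2 (705). Overnight attachment, then 2 days of compound at 37C, 5% CO2. Signal: peak GFP intensity summed over objects 5-250 µm.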", "values": [
      {"smiles": "CCCCC1C(=O)N(c2ccccc2)N(c2ccc(O)cc2)C1=O", "note": "(stereo not drawn)", "activation": "3.64% (inactive)"},
      {"smiles": "CCCSc1ccc2nc(NC(=O)OC)[nH]c2c1", "activation": "-0.196% (inactive)"},
      {"smiles": "O=c1cc(-c2ccccc2)oc2c(O)c(O)ccc12", "activation": "-1.06% (inactive)"},
      {"smiles": "Nc1cc(-c2ccncc2)c[nH]c1=O", "activation": "0.243% (inactive)"},
      {"smiles": "Cc1ccc(C(=O)c2ccc(CC(=O)O)n2C)cc1", "activation": "-1.01% (inactive)"},
      {"smiles": "CN1CCc2cccc3c2C1Cc1ccc(O)c(O)c1-3", "note": "(stereo not drawn)", "activation": "4.91% (inactive)"},
      {"smiles": "COc1cc(NC(C)CCCN)c2ncccc2c1", "note": "(stereo not drawn)", "activation": "2.93% (inactive)"},
      {"smiles": "CC(C(=O)O)c1ccc2c(c1)[nH]c1ccc(Cl)cc12", "note": "(stereo not drawn)", "activation": "2.68% (inactive)"},
      {"smiles": "Oc1c(Br)cc(Br)c2cccnc12", "activation": "-1.06% (inactive)"},
      {"smiles": "Cc1c(N)c(=O)n(-c2ccccc2)n1C", "activation": "0.817% (inactive)"},
      {"smiles": "O=C(OCc1ccccc1)c1ccccc1", "activation": "-0.0041% (inactive)"},
      {"smiles": "COc1cccc(OC)c1OCCNCC1COc2ccccc2O1", "note": "(stereo not drawn)", "activation": "-0.0559% [at 38.3 µM] (inactive)"},
      {"smiles": "O=C(O)c1ccccc1Nc1cccc(C(F)(F)F)c1", "activation": "-0.539% (inactive)"},
      {"smiles": "O=C(/C=C/c1ccc(O)cc1)c1ccc(O)cc1O", "activation": "0.731% (inactive)"},
      {"smiles": "Nc1ccc(C(=O)O)c(O)c1", "outcome": "inactive"},
      {"smiles": "Cc1c(Nc2ncccc2C(=O)O)cccc1C(F)(F)F", "activation": "0.768% (inactive)"},
      {"smiles": "CCCCCCOc1ccccc1C(N)=O", "activation": "-0.251% (inactive)"},
      {"smiles": "CN1C2CCC1CC(OC(=O)C(O)c1ccccc1)C2", "note": "(stereo not drawn)", "activation": "-0.375% (inactive)"},
      {"smiles": "CC1OC1P(=O)(O)O", "note": "(stereo not drawn)", "activation": "1.78% (inactive)"},
      {"smiles": "Nc1nc(Cl)nc2c1ncn2[C@@H]1O[C@H](CO)[C@@H](O)[C@H]1O", "activation": "-0.304% [at 38.3 µM] (inactive)"},
      {"smiles": "CC(N)C(=O)OC(C)(C)Cc1ccc(Cl)cc1", "note": "(stereo not drawn)", "activation": "0.695% (inactive)"},
      {"smiles": "CC(C(=O)O)c1ccc(C(=O)c2cccs2)cc1", "note": "(stereo not drawn)", "activation": "0.284% (inactive)"},
      {"smiles": "O=C(/C=C/c1ccc(O)c(O)c1)OCCc1ccccc1", "activation": "-1.03% [at 38.3 µM] (inactive)"},
      {"smiles": "N=C(N)N", "activation": "-0.399% [at 38.3 µM] (inactive)"}
    ]}
  ]
}
